The text below walks through data of PubChem BioAssay.

Assay [1] relates to Plasmodium falciparum Sir2 (PF13_0152, Sir2A). Briefly: Plasmodium falciparum Sir2A binding compounds – biochemical, small-molecule microarray, 635 nm fluorescence, primary screen (AID 1098).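 Note: score merges spot fluorescence intensity with its signal-to-noise ratio.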 The conditions noted are these: fluorescence 635 nm, higher = more signal.
Assay [2] can be described thus: probe aDKK1 binding to arrayed compounds – biochemical, biotinylated probe, 635/667 nm fluorescence, primary screen (AID 1099).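 Note: score merges 667nm spot fluorescence with signal to noise across triplicate slides.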 Conditions: small-molecule microarray, higher = more signal.
A short description of assay [3]: probe aCHRDL2 binding to arrayed compounds – biochemical, biotinylated probe, 635/667 nm fluorescence, primary screen (AID 1100). Conditions: small-molecule microarray, higher = more signal.
A short description of assay [4]: change in splice reporter luminescence, either direction, cell-based, HEK293, spliceosome inhibition project, primary screen (AID 1101).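 Note: HEK293 cells carrying a splicing-competent luciferase reporter gene; test concentration not given here.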 The conditions noted are these: HEK293 splicing luciferase reporter, 24 h, higher = more signal, called active from +8 up or from −8 down.
The target of assay [5] is Fibroblast growth factor 10 (Homo sapiens) (UniProt O15520). Briefly: compounds binding fibroblast growth factor 10 – biochemical, small-molecule microarray, 635 nm fluorescence, primary screen (AID 1102). Conditions: FGF10 binding, fluorescence 635 nm, higher = more signal.
Fibroblast growth factor 10 (Homo sapiens), sequence (O15520 whole entry, looked up): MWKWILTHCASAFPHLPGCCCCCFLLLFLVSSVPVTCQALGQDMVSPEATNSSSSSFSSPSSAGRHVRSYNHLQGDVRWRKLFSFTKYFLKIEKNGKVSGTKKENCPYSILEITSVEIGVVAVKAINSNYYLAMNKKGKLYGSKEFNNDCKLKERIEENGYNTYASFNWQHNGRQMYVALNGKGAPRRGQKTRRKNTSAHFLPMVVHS
Assay [6] has as its system glycogen synthase kinase-3 (GSK3A per assay name; protocol says GSK3B). Kind of assay: compounds binding glycogen synthase kinase-3 – biochemical, small-molecule microarray, 635 nm fluorescence, GSK3A, primary screen (AID 1103). Note: the record names both GSK3A and GSK3B. The conditions noted are these: fluorescence 635 nm, higher = more signal.
Assay [7] has as its target Epidermal growth factor receptor (Homo sapiens) (UniProt P00533). Briefly: compounds binding epidermal growth factor receptor – biochemical, small-molecule microarray, 635 nm fluorescence, primary screen (AID 1104).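 Note: score merges 667 nm emission intensity with spot signal to noise over triplicate slides.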 The conditions noted are these: EGFR binding, higher = more signal.
Assay [8] has as its target Follistatin-related protein 3 (Homo sapiens) (UniProt O95633). Kind of assay: compounds binding follistatin-related protein 3 – biochemical, small-molecule microarray, 635 nm fluorescence, primary screen (AID 1105).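 Note: score merges emission near 667 nm and signal to noise per printed spot across three slides.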 The conditions noted are these: FSTL3 binding, higher = more signal.
Assay [9] addresses Dickkopf-related protein 1 (Homo sapiens) (UniProt O94907). Briefly: small molecules binding DKK1 protein – biochemical, small-molecule microarray, 635 nm fluorescence scan, primary screen (AID 1106).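 Note: score merges emission near 667 nm with signal to noise over three replicate slides.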 Conditions: higher = more signal.
In assay [10] the test system is Inhibin beta A chain (activin A). Briefly: small molecules binding activin A – biochemical, small-molecule microarray, 635 nm fluorescence scan, primary screen (AID 1107).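 Note: mouse activin A protein probed at 4.33 µg/mL on printed slides; score merges bound-protein fluorescence near 667 nm with spot signal-to-noise.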 Conditions: INHBA, higher = more signal.
The subject of assay [11] is Human papillomavirus type 1a protein E7 (residues 44-93). Briefly: small molecules binding HPV E7 44-93 – biochemical, small-molecule microarray, residues 44-93, 635 nm fluorescence, primary screen (AID 1108).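 Note: E7 fragment applied at 1 µg/mL in TBST for 1 h at 4 C; score combines spot fluorescence with its signal to noise ratio.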 Conditions: fluorescence 635 nm, higher = more signal.
The nature of assay [12]: hepatitis C replication reporter changes, two-sided – Huh7 cells, luciferase reporter, HCV replication inhibitor project, primary screen (AID 1109).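 Note: huh7 hepatoma cells harbouring a luciferase neomycin HCV replicon reporter; luciferase luminescence as measure of HCV replicon replication; test concentration not given here.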 Conditions: Huh7 HCV replicon luciferase reporter, 48 h; higher = more signal. A general note: In a reporter assay the amount or activity of a reporter protein is the signal.
For assay [13], the target named is Left-right determination factor 2 (Homo sapiens) (UniProt O00292). Kind of assay: small molecules binding LEFTY2 protein – biochemical, small-molecule microarray, 635 nm fluorescence scan, primary screen (AID 1110). The conditions noted are these: higher = more signal.
Left-right determination factor 2 (Homo sapiens), sequence (O00292 whole entry, looked up): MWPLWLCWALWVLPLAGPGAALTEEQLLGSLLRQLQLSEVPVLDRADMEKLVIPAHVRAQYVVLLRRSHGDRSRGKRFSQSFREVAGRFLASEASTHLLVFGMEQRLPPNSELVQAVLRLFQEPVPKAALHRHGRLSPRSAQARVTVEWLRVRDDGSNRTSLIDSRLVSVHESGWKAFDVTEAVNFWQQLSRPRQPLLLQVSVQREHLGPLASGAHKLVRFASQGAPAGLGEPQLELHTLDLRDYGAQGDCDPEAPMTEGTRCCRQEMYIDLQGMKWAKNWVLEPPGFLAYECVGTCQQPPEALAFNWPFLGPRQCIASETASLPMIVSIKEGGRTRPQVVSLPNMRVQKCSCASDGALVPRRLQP
Assay [14] addresses Calmodulin-1 (Homo sapiens) (UniProt P0DP23). Briefly: small molecules binding calmodulin-1 with EGTA – biochemical, small-molecule microarray, Cy5-labelled CALM1, profiling panel (AID 1111).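 Note: labelled calmodulin applied in Tris saline Tween buffer holding calcium plus EGTA and DTT.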 The conditions noted are these: Cy5-CALM1 binding fluorescence, higher = more signal.
For assay [15] the target is unchanged. Briefly: small molecules binding Ca-loaded calmodulin-1 – biochemical, small-molecule microarray, Cy5-labelled CALM1, plus calcium, artefact control for SMM control-protein annotation, profiling panel (AID 1112).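 Note: score merges spot fluorescence with signal to noise from triplicate slides.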 Conditions: Cy5-CALM1 binding fluorescence, higher = more signal.
Assay [16] is described as follows: probe aWnt5a binding to arrayed compounds – biochemical, biotinylated probe, 635/667 nm fluorescence, primary screen (AID 1113).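 Note: score merges 667 nm fluorescence intensity with signal-to-noise per printed feature.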 Conditions: small-molecule microarray, higher = more signal.
Assay [17] can be described thus: probe aShh binding to arrayed compounds – biochemical, biotinylated probe, 635/667 nm fluorescence, primary screen (AID 1114).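 Note: probe is biotin-labelled aShh protein from a stem cell growth factor screen; measures binding of labelled protein to compounds printed on the slide; score merges feature fluorescence at 667 nm with signal-to-noise.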 The conditions noted are these: small-molecule microarray, higher = more signal.
Assay [18] in a line: probe aNog binding to arrayed compounds – biochemical, biotinylated probe, 635/667 nm fluorescence, primary screen (AID 1115).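 Note: probe is biotinylated aNog protein used at 0.15 µg/mL for 1 h at 4 C; z-score combines 667 nm fluorescence of each spot with its signal to noise.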 The conditions noted are these: small-molecule microarray, higher = more signal.
Assay [19] has as its target Torsin-1A-interacting protein 1 (Homo sapiens) (UniProt Q5JTV8). Kind of assay: compound microarray binding of lysate hLAP1 – cell lysate, small-molecule microarray, COS7 lysate, 635/667 nm fluorescence, primary screen (AID 1116). Conditions: 635 nm fluorescence, higher = more signal.
The target of assay [20] is Alpha-bungarotoxin (Bungarus multicinctus) (UniProt P60615). Briefly: compounds binding labelled alpha-BTX control protein – biochemical, small-molecule microarray, Alexa647 label, 635/667 nm fluorescence, artefact control for SMM control protein annotation, profiling panel (AID 1117). Conditions: alpha-BTX-A647 binding fluorescence, higher = more signal.
Alpha-bungarotoxin (Bungarus multicinctus), sequence (P60615 whole entry, looked up): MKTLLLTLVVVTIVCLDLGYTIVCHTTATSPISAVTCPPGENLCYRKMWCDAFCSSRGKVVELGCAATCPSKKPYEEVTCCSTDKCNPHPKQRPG

The source made the active and inactive calls.

Epidermal growth factor receptor (Homo sapiens), sequence (P00533 whole entry, looked up): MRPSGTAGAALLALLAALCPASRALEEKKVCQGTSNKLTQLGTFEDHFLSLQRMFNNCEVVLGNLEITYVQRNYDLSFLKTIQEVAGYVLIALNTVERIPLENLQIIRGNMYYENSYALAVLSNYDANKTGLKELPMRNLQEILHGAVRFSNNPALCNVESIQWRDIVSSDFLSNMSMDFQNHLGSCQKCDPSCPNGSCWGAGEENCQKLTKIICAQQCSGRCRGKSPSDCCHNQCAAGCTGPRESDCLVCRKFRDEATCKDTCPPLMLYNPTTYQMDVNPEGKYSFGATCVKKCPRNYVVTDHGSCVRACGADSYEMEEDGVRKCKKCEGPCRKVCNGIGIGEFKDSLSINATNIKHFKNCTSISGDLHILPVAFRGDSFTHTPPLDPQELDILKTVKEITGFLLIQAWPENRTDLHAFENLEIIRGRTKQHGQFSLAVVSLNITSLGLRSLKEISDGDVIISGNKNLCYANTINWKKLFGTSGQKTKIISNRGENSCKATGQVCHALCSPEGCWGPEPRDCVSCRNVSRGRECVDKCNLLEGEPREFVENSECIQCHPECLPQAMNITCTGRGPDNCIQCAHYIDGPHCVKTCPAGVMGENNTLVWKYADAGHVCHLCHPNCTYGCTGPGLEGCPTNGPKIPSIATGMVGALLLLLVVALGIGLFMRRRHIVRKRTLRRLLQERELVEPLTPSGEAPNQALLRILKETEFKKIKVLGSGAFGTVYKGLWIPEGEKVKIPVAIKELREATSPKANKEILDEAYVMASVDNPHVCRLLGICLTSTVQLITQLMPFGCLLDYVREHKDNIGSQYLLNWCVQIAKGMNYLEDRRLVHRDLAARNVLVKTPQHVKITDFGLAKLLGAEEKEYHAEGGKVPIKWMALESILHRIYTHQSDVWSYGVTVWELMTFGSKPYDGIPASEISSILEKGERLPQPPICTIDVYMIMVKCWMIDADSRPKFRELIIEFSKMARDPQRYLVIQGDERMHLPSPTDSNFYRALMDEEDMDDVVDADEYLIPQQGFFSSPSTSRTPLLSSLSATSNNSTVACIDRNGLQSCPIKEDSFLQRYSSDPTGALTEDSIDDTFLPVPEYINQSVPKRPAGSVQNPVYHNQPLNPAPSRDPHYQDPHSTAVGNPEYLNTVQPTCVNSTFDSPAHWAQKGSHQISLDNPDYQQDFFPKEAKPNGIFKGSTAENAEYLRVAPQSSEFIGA
Torsin-1A-interacting protein 1 (Homo sapiens), sequence (Q5JTV8 whole entry, looked up): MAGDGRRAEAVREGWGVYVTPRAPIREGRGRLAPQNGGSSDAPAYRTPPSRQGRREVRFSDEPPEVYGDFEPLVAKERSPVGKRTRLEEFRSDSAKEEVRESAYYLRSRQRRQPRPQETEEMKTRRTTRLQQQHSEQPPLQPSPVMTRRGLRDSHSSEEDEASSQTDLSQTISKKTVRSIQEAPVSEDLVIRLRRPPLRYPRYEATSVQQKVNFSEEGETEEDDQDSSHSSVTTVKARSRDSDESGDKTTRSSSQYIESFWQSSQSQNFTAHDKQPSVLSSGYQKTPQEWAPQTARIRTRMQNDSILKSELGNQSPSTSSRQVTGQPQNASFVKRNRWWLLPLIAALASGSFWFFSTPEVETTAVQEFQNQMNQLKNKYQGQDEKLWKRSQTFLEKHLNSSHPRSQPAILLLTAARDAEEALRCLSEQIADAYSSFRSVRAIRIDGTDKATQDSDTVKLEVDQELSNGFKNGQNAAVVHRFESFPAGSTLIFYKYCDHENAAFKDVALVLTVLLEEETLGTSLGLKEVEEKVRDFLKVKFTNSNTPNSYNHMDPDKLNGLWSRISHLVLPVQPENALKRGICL
Dickkopf-related protein 1 (Homo sapiens), sequence (O94907 whole entry, looked up): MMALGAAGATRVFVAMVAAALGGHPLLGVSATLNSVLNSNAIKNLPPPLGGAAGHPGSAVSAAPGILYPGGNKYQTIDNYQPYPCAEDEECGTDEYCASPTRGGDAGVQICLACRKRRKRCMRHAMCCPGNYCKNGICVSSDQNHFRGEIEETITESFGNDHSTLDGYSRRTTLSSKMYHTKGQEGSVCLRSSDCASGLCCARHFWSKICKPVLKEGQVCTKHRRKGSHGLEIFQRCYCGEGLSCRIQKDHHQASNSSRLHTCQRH
Follistatin-related protein 3 (Homo sapiens), sequence (O95633 whole entry, looked up): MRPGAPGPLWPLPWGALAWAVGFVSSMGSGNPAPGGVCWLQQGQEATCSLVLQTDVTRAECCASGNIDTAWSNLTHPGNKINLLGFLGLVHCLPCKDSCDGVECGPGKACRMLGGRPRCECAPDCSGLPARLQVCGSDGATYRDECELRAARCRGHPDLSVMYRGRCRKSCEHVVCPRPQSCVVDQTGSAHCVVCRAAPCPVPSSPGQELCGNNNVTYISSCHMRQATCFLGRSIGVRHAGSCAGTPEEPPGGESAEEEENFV

`COc1ccc(CCNC(=O)[C@@H]2c3ccccc3C(=O)N(Cc3ccc(OC(F)(F)F)cc3)[C@H]2c2ccc(CO)cc2)cc1`: the composite z-score in [1] was 1.7; in assay [2], 0.0658; in assay [3], 0.396; in [5] it was 0.719; in assay [6], 0.965; in assay [7], -0.227. The composite z-score in assay [8] was 0.251; in assay [9], -0.204; in assay [10], 0.258; in [11] it was 1.38; in assay [13], -0.264; in [14] it was 0.107. The composite z-score is -0.12 in [15]; -0.146 in assay [16]; -0.147 in [17]; 0.28 in [18]; 1 in assay [19]; -0.0177 in assay [20]. Also, the z-score was 0.0514 (inactive) in assay [4] and -1.81 in assay [12].

On to `[N-]=[N+]=Nc1ccccc1C[C@]1(C(=O)NCCN2CCOCC2)N=C(c2ccc(OCCCO)cc2)O[C@H]1c1ccccc1`, for which the composite z-score in [1] was 1.09; in [2], 0.641; in [3], 0.273; in [5], 0.484; in [6] it was 1.31; in assay [7], -0.117. In addition, the composite z-score in [8] was -0.391; in assay [9] it was -0.019; in assay [10] it was -0.16; in [11], 1.03; in [13] it was -0.0447; in assay [14], 0.169. Also, the composite z-score in [15] is 0.129; in assay [16], -0.103; in assay [17], 0.123; in [18], -0.465; in assay [19], 1.44; in assay [20], 0.968. The z-score in assay [4] is 0.183 (inactive); in [12] it was -1.99.

`COCCCNC(=O)[C@@]1(C)c2ccccc2C(=O)N(Cc2cc(C(F)(F)F)cc(C(F)(F)F)c2)[C@H]1c1ccc(CO)cc1`: the composite z-score in assay [1] was 1.48; in assay [2], -0.0291; in assay [3], 0.945; in [5] it was -0.607; in assay [6], -0.514; in assay [7], -1.24. The composite z-score is -0.875 in assay [8]; -1.62 in assay [9]; -0.754 in [10]; 1.32 in [11]; -1.8 in [13]; 0.0356 in assay [14]. In addition, the composite z-score in [15] is 0.378; in assay [16], -0.154; in assay [17], -0.0626; in [18], 0.583; in [19] it was -0.235; in assay [20], 1.41. For the same compound, the z-score in assay [4] is 0.803 (inactive); in assay [12], 0.261.

As for `Cc1ccc(S[C@]2(C(=O)NCC(C)C)CC(=O)N(Cc3ccccc3Cl)[C@@H]2c2ccc(CO)cc2)cc1`, the composite z-score in assay [1] was -0.248; in assay [2], 0.254; in assay [3], 0.94; in [5], -0.756; in assay [6], -1.15; in [7], -1. Moreover, the composite z-score in assay [8] was -2.05; in [9] it was -1.77; in [10] it was -0.544; in [11], -0.411; in assay [13], -1.46; in [14] it was -0.476. For the same compound, the composite z-score in assay [15] is -0.115; in [16], -0.228; in assay [17], -0.181; in assay [18], -0.618; in [19], -1.08; in assay [20], 0.86. For the same compound, the z-score in [4] is 0.35 (inactive); in assay [12], -1.73.

Consider `CS(=O)(=O)CCOC(=O)C1=CC(CCCO)=CC(c2cccs2)N(Cc2cc3c(cc2Br)OCO3)C=C1C(=O)OCCS(C)(=O)=O` (stereo not given), for which the composite z-score is 0.727 in assay [1]; -0.0606 in assay [2]; 0.15 in [3]; 1.04 in assay [5]; 1.25 in assay [6]; 0.259 in assay [7]. For the same compound, the composite z-score came to 1.22 in assay [8]; 0.238 in assay [9]; 1.2 in assay [10]; 1.27 in assay [11]; 0.858 in [13]; 1.29 in [14]. Besides, the composite z-score in [15] is 0.671; in assay [16], 0.0968; in assay [17] it was 0.0639; in [18], -0.261; in assay [19], 0.955; in [20] it was 1.8. Moreover, the z-score in [4] was 0.576 (inactive); in [12], -1.22.

Take `COC(=O)C1=CC(CCCO)=CC(C2CC2)N(Cc2sc3ccccc3c2Cl)C=C1C(=O)OC` (stereo not given): the composite z-score in [1] was determined as 1.17; in [2], 0.589; in assay [3] it was 0.724; in assay [5] it was 1.02; in assay [6], 0.902; in [7], 0.0108. The composite z-score is 0.766 in assay [8]; -0.0017 in [9]; 1.06 in [10]; 1.44 in [11]; 0.101 in [13]; 1.49 in [14]. Moreover, the composite z-score in [15] stood at 0.952; in assay [16] it was 0.168; in [17], 0.441; in [18], 0.838; in assay [19], 1.74; in [20], 1.84. The z-score was -0.8 (inactive) in [4] and -2.53 in assay [12].
